Source: PubChem (National Center for Advancing Translational Sciences (NCATS))
Abeta yeast res: compounds reversing amyloid beta toxicity in yeast; yeast expressing A-beta42, growth rescue, OD600, 48 h; response scale: 0% DMSO, 100% iron-clioquinol control; Potency, µM (titrated, usually from 46.1 µM), most hits filed as activators; hit rate 0.063% among 410,000; AID 1347071; also: potency is read from the fitted curve at half-maximal effect; nearly all actives have a fitted effect of over 55% in size
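Growth rescue measured by 600 nm absorbance after 48 h yeast culture at 30 C with compound. Values normalized between DMSO and an equimolar ferric chloride plus clioquinol control.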
FUS suppressor: rescues growth of FUS-expressing yeast; S. cerevisiae FUS-expressing, growth rescue, OD600, 24 h; hit rate 0.24% among 390,000; Potency, µM (series often up to 76.6 µM), most hits filed as activators;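 also: potency is read from the fitted curve at half-maximal effect; plate controls were DMSO vehicle for no effect and reference control for full effect; nearly all actives have a fitted effect of over 55% in size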
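Cultures pregrown in 2.5% raffinose medium are shifted to minimal medium containing 2% galactose to express toxic FUS. Compounds are tested at several concentrations. After 24hr at 30C, growth is quantified at 600 nm absorbance.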
Akt phos inh: inhibitors of Akt phosphorylation | hit rate 0.32% among 360,000 | Neuro2A IGF-stimulated pAkt S473 HTRF, 20 min; active compounds read low | activity change, % for hits at 50 µM; in the data active = activity change below about -80%; inconclusive = mostly about -51% to -80%; also: % is scaled to controls: 0 for no effect and ±100 for the full control effect
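Single-point screen (50 µM final compound) in Neuro2A cells stimulated 20 min with 6 nM IGF at 37 deg C. After lysis, Ser473-phosphorylated Akt read by HTRF (ex 330 nm, em 615/665 nm) as the 665/615 ratio.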
TDP-43 yeast inh: rescues yeast growth from TDP-43 toxicity; TDP-43 expressing yeast growth rescue, BacTiter-Glo, 24 h; Potency, µM (series often up to 46.1 µM), for inactives: at the highest dose growth rescue (activation), most hits filed as activators; hit rate 1.8% among 410,000; AID 652104; also: potency is read from the fitted curve at half-maximal effect; % of control where 0% means no effect; nearly all actives have a fitted effect of over 50% in size
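Growth rescue of TDP-43-toxic yeast measured as ATP luminescence (BacTiter-Glo). Cells grown to mid-log in raffinose, induced in galactose at OD600=0.02, exposed to compound 24 hr at 30 deg C.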
aSyn rescue: rescues yeast growth from alpha-synuclein toxicity; hit rate 0.14% among 370,000; Potency, µM (titrated, usually from 46.1 µM), for the others: at the highest dose growth rescue (activation), usual class: activators; Yeast expressing alpha-synuclein, growth rescue, BacTiter-Glo, 24 h; also: potency is read from the fitted curve at half-maximal effect; % of control where 0% means no effect; nearly all actives have a fitted effect of over 65% in size
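Rescue of yeast growth: cells expressing toxic alpha-synuclein, induced in galactose at OD600 0.02, incubated with compound 24 h at 30 C. ATP luminescence quantified growth; inhibitors of toxicity appear as activators.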
The depositor's hits bear a star; i = inactive; ? = inconclusive; nt = no result shown; [ ] = another dose, or the depositor's remark. An excerpt weighted towards active compounds, which were near 2.3% of everything screened. Unless noted, calls follow the shape of the dose curve; as a rule, active = well fitted curve in the direction sought with a large enough effect; inconclusive = small, poorly fitted or top-dose-only effect, or another doubt; inactive = no such curve, though single readings can be large; an effect the other way counts as inactive or inconclusive.

SMILES	Abeta yeast res	FUS suppressor	Akt phos inh	TDP-43 yeast inh	aSyn rescue
COc1cc(C)c(S(=O)(=O)N2CCCC2)cc1C	?	i	i	5.8%	14.1µM*
O=C(CNC(=O)C1CCCCC1)OCC(=O)c1ccccc1	nt	nt	nt	nt	2.5%
O=C(CSc1nc2ncccc2o1)Nc1cccc(C(F)(F)F)c1	12.6µM*	i	nt	10µM*	nt
Cc1ccccc1CS(=O)(=O)c1nnc([C@H](CC(C)C)NC(=O)OC(C)(C)C)o1	i	i	i	-63.2%	-29.2%
COc1cc(CN(C(=O)COc2ccccc2)c2ccccn2)cc(OC)c1OC	i	i	nt	18.2%	nt
COc1ccccc1NC(=O)CSc1nc2c(oc3ccccc32)c(=O)n1Cc1ccco1	i	i	nt	21.1%	nt
CCCCCCCCCCCCCCCC[n+]1ccc(C(N)=O)cc1	i	31.6µM*	i	-36.0%	-73.0%
O=S1(=O)c2ccccc2N(Cc2ccccc2Cl)c2ccccc21	i	i	nt	6.31µM*	nt
COc1ccc(C(CC(=O)NCc2ccccc2)N2Cc3ccccc3C2=O)cc1 (centres undefined)	i	i	nt	-8.6%	nt
CCc1c(C)sc2c1CCN(Cc1ccc(F)cc1)C2c1ccccc1 (centres undefined)	i	i	nt	4.5%	nt
O=C(O)CN(c1cccc(C(F)(F)F)c1)S(=O)(=O)c1ccccc1	i	i	i	-10.1%	-3.5%
CCOC(=O)CSc1nc(N)c(C(=O)Nc2ccc(N(C)C)cc2)s1	i	31.6µM*	i	-11.4%	-12.5%
CC(=O)Nc1ccc(C(=O)N2c3ccccc3N=C(c3ccc4c(c3)OCO4)C2C(=O)NCc2ccccc2)cc1 (centres undefined)	i	12.6µM*	i	7.4%	-10.7%
CN=C1S/C(=C\c2ccc(Cl)cc2)C(=O)N1C	i	i	i	10.7%	2.0%
CCOC(=O)c1cccc(NC(=O)NC(C)c2c(-n3cccc3)sc3c2CCN(C)C3)c1 (centres undefined)	i	?	nt	-10.4%	nt
Cc1cc(Br)c2c(c1)/C(=C/C(=O)c1cccs1)C(=O)N2	i	i	i	-20.5%[9.22 µM]	9.6%
Cc1cccc2c(C(=O)N3CCN(C(=O)c4ccco4)CC3)cc(-c3cccc(Br)c3)nc12	i	i	i	28.2µM*	10.9%
N#Cc1c(C(F)(F)F)cc(-c2cccs2)nc1SCC(=O)Nc1ccc(Cl)cc1	i	i	nt	11.9%	nt
CCOC(=O)c1cc2c(=O)n3ccccc3nc2n(CC2CCCO2)c1=NC(=O)c1cc(C)cc(C)c1 (centres undefined)	i	i	nt	24.5%	nt
CCc1cccc(-n2c(=O)c3cccnc3n2CC(=O)NCc2ccc(C)cc2)c1	i	i	nt	16.8%	nt
O=C(c1ccc(NS(=O)(=O)c2ccccc2)cc1)N1CCCC1	i	i	-118.2%*	25.5%	2.0%
NC(=O)/C=C/C(=O)Nc1ccc(Cl)cc1	i	i	i	20µM*	14.8%
CCNC(=O)c1ccc(CSc2nc3ccccc3s2)cc1	i	i	i	14.1µM*	8.1%
CS(=O)(=O)c1ccc(-c2cccc(NC(=O)COc3ccc(Cl)cc3)c2)nn1	i	i	i	-11.9%	-12.0%
O=C(c1cc(=O)c2ccccc2o1)N1CCN(c2cccc(Cl)c2)CC1	i	i	i	?	2.2%
SMILES	Abeta yeast res	FUS suppressor	Akt phos inh	TDP-43 yeast inh	aSyn rescue
CC(C)(C)OC(=O)NCCCC[C@H](NC(=O)c1nc[nH]c1C(=O)NC1CCN(C(=O)OC(C)(C)C)CC1)C(=O)OC(C)(C)C	i	14.1µM*	i	15.2%	-9.5%
COc1ccc(NC(=O)c2noc(C(C)C)c2[N+](=O)[O-])cc1	i	i	i	5.1%[0.397 µM]	0.4%
Cc1cc(C)c(S(=O)(=O)N2CCN(C(=O)c3ccc(-n4nc(C)c(Cl)c4C)cc3)CC2)c(C)c1	i	15.8µM*	i	?	27.2%
CCc1ccc(N2C=C(C(=O)OC)C(c3ccc(OC)cc3)C(C#N)=C2N)cc1 (centres undefined)	i	?	i	?	25.1µM*
CC(=O)N(C(C)=O)c1ncnc2c1c(-c1ccc(Cl)cc1)nn2C(C)(C)C	i	i	i	0.0%	-25.8%
CC[C@H]1C(c2ccc(F)cc2)=NN(c2ccccc2)[C@@H]1CO	?	i	i	11.2µM*	7.3%
CCCc1nc2ccc(NC(C)=O)cc2c(=O)n1Cc1ccccc1Cl	i	i	i	20µM*	-1.4%
CN1CCN(S(=O)(=O)c2ccc3ccccc3c2)CC1	i	i	i	19.0%	4.2%
Cc1ccc(N2C(=O)c3ccc(N)cc3C2=O)cc1C	i	i	i	11.2µM*	1.8%
CCCCCCC1(C)NC(c2ccc3c(c2)OCO3)=CC(c2cc(Br)ccc2O)N1 (centres undefined)	nt	nt	nt	nt	-1.2%
O=C(O)c1[nH]c2ccc([N+](=O)[O-])cc2c1-c1ccccc1	?	i	i	-14.4%	-8.4%
O=C(CSc1oc(-c2ccco2)nc1S(=O)(=O)c1ccccc1)NCC1CCCO1 (centres undefined)	i[9.22 µM]	i	-101.0%*	-8.2%	-7.6%
CCCC(Oc1ccc(Br)cc1)c1nc2c3cc(OC)c(OC)cc3nc(=S)n2[nH]1 (centres undefined)	i	nt	i	15.9%	1.4%
CC1(C(=O)Nc2ccc3c(c2)OCCO3)CCN1C(=O)C1(c2ccc(Cl)cc2)CC1 (centres undefined)	i	i	i	35.5µM*	6.1%
CCOc1ccc(NC(=O)N2CCC(CN3CCCCCC3)CC2)cc1	i	i	nt	-3.3%	nt
COc1ccc(Cl)cc1S(=O)(=O)Nc1noc2ccccc12	i	i	i	10µM*	-12.5%
O=C(c1ccc(Cn2cc(Cl)cn2)o1)N1CCN(Cc2ccc3c(c2)OCO3)CC1	i	i	-110.6%*	-19.1%	-3.8%
CCOC(=O)[C@H]1[C@H]2COc3ccc(Br)cc3[C@@H]2N2C(=O)N(c3ccccc3)C(=O)[C@@]12C	i	?	i	16.2%	0.8%
NC(=S)Nc1cccc(Cl)c1	i	i	i	-4.4%	5.8%
COc1cccc(C2CC(c3cccs3)=NN2C(=O)c2ccco2)c1O (centres undefined)	i	i	i	25.1µM*	?
O=C(NCCC1=CCCCC1)NC12CC3CC(CC(C3)C1)C2	i	i	i	15.8µM*	-11.7%
